According to PubChem BioAssay (NCI):
Several values for one entry are separate records, joined by “and”; a condition that tells them apart may be missing. Equal values may be shown once. About 83,000 compounds went through this panel and 20% of them were active in at least one assay; those are over-represented in the sample as a whole.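 Values shown are percent growth following 48 h exposure of cells in 96-well plates to a single concentration of compound; below 10 was considered active.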 Activity calls are given as the source filed them.

Assays:
Test in all cases: NCI-60 one-dose screen, 48 h (100 = growth as untreated, 0 = no growth, -100 = all killed)
Settings in all cases: 10 µM unless noted
NCI-H23 lung = test system: NCI-H23 lung
NCI-H226 lung = test system: NCI-H226 lung
NCI-H322M lung = test system: NCI-H322M lung
HOP-62 NSCLC = test system: HOP-62 NSCLC
NCI-H460 lung = test system: NCI-H460 lung
HOP-92 NSCLC = test system: HOP-92 NSCLC
NCI-H522 lung = test system: NCI-H522 lung
A549/ATCC NSCLC = test system: A549/ATCC NSCLC
786-0 renal = test system: 786-0 renal
DU-145 prostate = test system: DU-145 prostate
K-562 leukemia = test system: K-562 leukemia
MALME-3M melanoma = test system: MALME-3M melanoma
MDA-MB-231 breast = test system: MDA-MB-231 breast
RXF 393 renal = test system: RXF 393 renal
SF-268 CNS = test system: SF-268 CNS
SF-295 CNS = test system: SF-295 CNS
SF-539 CNS = test system: SF-539 CNS
UACC-257 melanoma = test system: UACC-257 melanoma
M14 melanoma = test system: M14 melanoma
COLO 205 colon = test system: COLO 205 colon

SMILES | growth (NCI-H23 lung) | growth (NCI-H226 lung) | growth (NCI-H322M lung) | growth (HOP-62 NSCLC) | growth (NCI-H460 lung) | growth (HOP-92 NSCLC) | growth (NCI-H522 lung) | growth (A549/ATCC NSCLC) | growth (786-0 renal) | growth (DU-145 prostate) | growth (K-562 leukemia) | growth (MALME-3M melanoma) | growth (MDA-MB-231 breast) | growth (RXF 393 renal) | growth (SF-268 CNS) | growth (SF-295 CNS) | growth (SF-539 CNS) | growth (UACC-257 melanoma) | growth (M14 melanoma) | growth (COLO 205 colon)
CCCCC#Cc1c(/C=C(\CCCC)SCC)n(C)c(=O)[nH]c1=O | 94.1% (inactive) | 93.2% (inactive) | 97.7% (inactive) | 94.8% (inactive) | 93.8% (inactive) | 82.8% (inactive) | 79.7% (inactive) | 83.1% (inactive) | 98.5% (inactive) | 110% (inactive) | 72.2% (inactive) | 112% (inactive) | 102% (inactive) | -12.1% (active) | 93.7% (inactive) | 114% (inactive) | 98.4% (inactive) | 98.9% (inactive) | 105% (inactive) | –
O=C1C=CC(=O)N1c1ccc2ccccc2c1 | 93.4% (inactive) and 103% (inactive) | 97.6% (inactive) and 111% (inactive) | 118% (inactive) and 103% (inactive) | 101% (inactive) | 110% (inactive) and 111% (inactive) | 81.8% (inactive) and 84.1% (inactive) | -58.9% (active) and -24.2% (active) | 99% (inactive) | 103% (inactive) and 104% (inactive) | 94.4% (inactive) and 99.5% (inactive) | 47% (inactive) and 35.5% (inactive) | 69.4% (inactive) and 30.9% (inactive) | 111% (inactive) and 96.5% (inactive) | 83.3% (inactive) and 102% (inactive) | 100% (inactive) and 105% (inactive) | 112% (inactive) and 99% (inactive) | 108% (inactive) and 93.6% (inactive) | 92.5% (inactive) and 91.1% (inactive) | 91.1% (inactive) and 103% (inactive) | –
COc1ccc(Oc2nc(Nc3ccc(N4CCOCC4)cc3)ncc2NC(=O)c2cccc(C(F)(F)F)c2)cc1 | 87.3% (inactive) | 81.2% (inactive) | 83.6% (inactive) | 94.4% (inactive) | 70.2% (inactive) | 76.7% (inactive) | 0.64% (active) | 66% (inactive) | 87.8% (inactive) | 91.9% (inactive) | 56% (inactive) | 97.5% (inactive) | 69.1% (inactive) | 65.6% (inactive) | 89.5% (inactive) | 85.6% (inactive) | 77.3% (inactive) | 98.2% (inactive) | 80.7% (inactive) | –
COc1cc(-c2nc(SCCC(C)C)nc(Nc3ccc(F)cc3)c2C#N)cc(OC)c1OC | 84.3% (inactive) | 90.4% (inactive) | 63.2% (inactive) | 17.8% (inactive) | 21.4% (inactive) | 72.6% (inactive) | 75% (inactive) | 28.3% (inactive) | 46.1% (inactive) | 66.2% (inactive) | 85.2% (inactive) | 94.4% (inactive) | 38.4% (inactive) | 95.5% (inactive) | 65.9% (inactive) | 85.4% (inactive) | 52.3% (inactive) | 103% (inactive) | 91% (inactive) | –
COc1cc(OC)cc(-c2ccc(-c3ccc(C(=N)N)cn3)s2)c1 | 94.6% (inactive) | 70% (inactive) | 89.2% (inactive) | 86% (inactive) | 4.75% (active) | 86.6% (inactive) | 78.7% (inactive) | 63.2% (inactive) | 74.3% (inactive) | 66.3% (inactive) | 0.742% (active) | 99.5% (inactive) | 81.1% (inactive) | 98.6% (inactive) | 93.9% (inactive) | 88.7% (inactive) | 83.3% (inactive) | 97.8% (inactive) | – | –
Nc1nc2ccccc2c2c(=O)c3ccc(Cl)cc3sc12 | 92% (inactive) | 98.9% (inactive) | 103% (inactive) | 99.1% (inactive) | 72.7% (inactive) | – | 94.3% (inactive) | 94.7% (inactive) | 99.1% (inactive) | 97.5% (inactive) | 90.7% (inactive) | 107% (inactive) | 91% (inactive) | 111% (inactive) | 95.2% (inactive) | 101% (inactive) | 106% (inactive) | 105% (inactive) | 94.5% (inactive) | 98.4% (inactive)
CN1CCN(CCCN2c3ccccc3Sc3ccc(Cl)cc32)CC1 | 82.3% (inactive) and 86.4% (inactive) | 95.7% (inactive) and 95.1% (inactive) | 93.1% (inactive) | 90.4% (inactive) | 93.4% (inactive) and 96.9% (inactive) | – | 81.5% (inactive) and 92.9% (inactive) | 73.9% (inactive) and 80.4% (inactive) | 62.8% (inactive) and 72% (inactive) | 91% (inactive) and 104% (inactive) | 42.3% (inactive) and 39.7% (inactive) | 91.6% (inactive) | 70.7% (inactive) and 55.1% (inactive) | 47% (inactive) and 63% (inactive) | 82.3% (inactive) and 88.2% (inactive) | 85.7% (inactive) and 82.5% (inactive) | 85.1% (inactive) | -34.7% (active) and 53.2% (inactive) | -53.2% (active) and 63.3% (inactive) | 26.8% (inactive)
CCOC(=O)n1cc(-c2nonc2-c2cn(C)c3ccc(OC)cc23)c2cc(F)ccc21 | 76.1% (inactive) | 78.3% (inactive) | 67.4% (inactive) | 72.6% (inactive) | 80.6% (inactive) | – | 74.4% (inactive) | 56.5% (inactive) | 93.9% (inactive) | 92.7% (inactive) | 67.7% (inactive) | 81.9% (inactive) | 71.4% (inactive) | 89.6% (inactive) | 83.1% (inactive) | 60.8% (inactive) | 86.1% (inactive) | 74.5% (inactive) | 83.9% (inactive) | 90.9% (inactive)
O=C1CCCCN1CCCCC#Cc1cccc(C#Cc2cccnc2)c1 | 88.5% (inactive) | 78.1% (inactive) | 180% (inactive) | 114% (inactive) and 98.7% (inactive) | 73% (inactive) | – | 75.7% (inactive) | 81% (inactive) | 116% (inactive) and 89.9% (inactive) | 109% (inactive) | 26.9% (inactive) | 249% (inactive) | 65.3% (inactive) | – | 83.2% (inactive) | 79.9% (inactive) | 91.8% (inactive) | 84.4% (inactive) | 105% (inactive) | 83.5% (inactive)
COc1cc(-c2nn(-c3cccc(NC(=O)CCN4CCN(C)CC4)c3)cc2-c2ccncc2)ccc1Cl | 42.5% (inactive) | 67.7% (inactive) | 37.5% (inactive) | 24.6% (inactive) | 14.9% (inactive) | – | -6.1% (active) | 30.7% (inactive) | 12.2% (inactive) | 3.19% (active) | -10.4% (active) | 38% (inactive) | 39.9% (inactive) | 18.6% (inactive) | 31.5% (inactive) | -6.03% (active) | -19.6% (active) | 39.3% (inactive) | -41.6% (active) | -31.6% (active)
O=C(CN1C(=O)S/C(=C\C(Cl)=C\c2ccccc2)C1=O)NC1C=CS(=O)(=O)C1 (stereo not given) | 16.7% (inactive) | -21.7% (active) | 88.9% (inactive) | 86.5% (inactive) | 54% (inactive) | – | -46.2% (active) | 68.5% (inactive) | -74.4% (active) | 24.8% (inactive) | 4.66% (active) | -24.9% (active) | 14.3% (inactive) | -77.8% (active) | 63.9% (inactive) | 80.8% (inactive) | 1.56% (active) | 45.2% (inactive) | -49.9% (active) | -21.8% (active)
Nc1ccccc1SC(CC(=O)c1ccccc1)c1ccc([N+](=O)[O-])cc1 (stereo not given) | 93.2% (inactive) and 84.7% (inactive) | – | 107% (inactive) and 83.8% (inactive) | 106% (inactive) and 102% (inactive) | 103% (inactive) and 105% (inactive) | 71.4% (inactive) | 96.9% (inactive) and 76.4% (inactive) | 93.9% (inactive) and 82% (inactive) | 106% (inactive) and 93.3% (inactive) | 110% (inactive) and 88% (inactive) | 68.8% (inactive) and 13.2% (inactive) | 112% (inactive) and 74.5% (inactive) | 84.1% (inactive) and 85.2% (inactive) | 102% (inactive) and 91.2% (inactive) | 98.7% (inactive) and 82.1% (inactive) | 90.2% (inactive) and 85.2% (inactive) | 107% (inactive) and 105% (inactive) | 107% (inactive) and 86.7% (inactive) | 108% (inactive) and 85.8% (inactive) | 91.6% (inactive) and 102% (inactive)
C=C1C(=O)O[C@@H]2[C@H]3[C@H](COC(C)=O)[C@@H](OC(C)=O)C[C@H]3C(=C)[C@@H](O)C[C@@H]12 | 96.2% (inactive) | 98.8% (inactive) | 102% (inactive) | 91.7% (inactive) | 103% (inactive) | – | 73% (inactive) | 90.6% (inactive) | 85.8% (inactive) | 76.5% (inactive) | 86.8% (inactive) | 88.9% (inactive) | 99% (inactive) | 99.5% (inactive) | 96.5% (inactive) | 103% (inactive) | 103% (inactive) | 83.3% (inactive) | 87.6% (inactive) | 100% (inactive)
